Structures are written as SMILES. Inconclusive results are not listed. A call without a number means that no potency is given here. Activity calls are given as the source filed them. Calls follow the shape of the dose curve; as a rule, active = well fitted curve in the direction sought with a large enough effect; inconclusive = small, poorly fitted or top-dose-only effect, or another doubt; inactive = no such curve, though single readings can be large or run the other way.

Data on 23 compounds can be found in PubChem BioAssay AID2513 (National Center for Advancing Translational Sciences (NCATS), 2010).

This experiment is described as follows: Counterscreen Assay for Enhancers of SMN2 Splice Variant Expression: Modulation of SMN1 Expression for Probe SAR. The conditions noted are these: HEK293 SMN1-luciferase reporter, luminescence, 30-36 h; series mostly up to 46.1 µM. From the text: NIH Chemical Genomics Center [NCGC] NIH Molecular Libraries Probe Production centers Network [MLPCN] MLPCN Grant: R03 MH084179-01 Assay Submitter (PI): Elliot Androphy NCGC Assay Overview: Spinal muscular atrophy (SMA) is caused by insufficient levels of the survival motor neuron protein SMN. The SMN locus on chromosome 5q13 contains two inverted copies of SMN called SMN1 and SMN2 which are 99% identical at the amino acid level. SMN1 is a fully functional protein and SMN2 skips exon 7 90% of the time. Skipping of exon 7 produces non-functional protein product. 10% of the SMN2 protein includes exon 7 and is fully functional. In the SMA disease state, mutations in the SMN1 locus are the cause of the disease state. Because only 10% of SMN2 is of the fully functional form, it is not sufficient to overcome the deficiency produced by the loss of the SMN1 product. A therapy that either increase the amount of SMN2 product made or to increase the inclusion of exon 7 has been proposed for the treatment of SMA. We have designed an assay to identify small molecules that can increase the amount of functional SMN2 product by appending a luciferase reporter gene after the native SMN2 gene, such that inclusion of exon 7 in the expressed product places the luciferase sequence in frame, thus generating functional luciferase enzyme. As a counterscreen for nonspecific modulators of expression, we have run compounds through a similar assay that measures expression of an SMN1-luciferase chimera.
NCGC Assay Protocol Summary: This screen utilizes a luciferase reporter gene assay, combining the promoter with the major portion of the native SMN1 cDNA (exons 1 -7, intron 8 , exon 8 fused to luciferase) stably expressed in HEK293 cells. Compounds that increase luciferase signal presumably enhance expression of the functional SMN1 splice variant. Passaging media contained DMEM w/ glutamax (+phenol red) 10% FCS, 1x pen/strep, 200 ug/ml hygro, 1x sodium pyruvate. Assay media contained DMEM w/ glutamax (-phenol red) 10% FCS, 1x pen strep, 1x pyruvate Sequence, Parameter, Value, Description (1) Cells, 5 uL, 2000 cells/well, 1536 TC treated White solid bottom plate (2) Time, 10-12 hours, 37C 5% CO2 (3) Compound, 23 nl, MLSMR Library (4) Control Compound, 23 nL, Sodium butyrate st 4.5mM (final) conc (5) Time, 30-36 hours, 37C 5% CO2 (6) Reagent, 3 ul, One Glo (TM) from Promega (7) Time, 5-15 minutes, Room temp (8) Detector, Viewlux: luminescent read, 60 second integration, high speed 2x binning Keywords: Spinal muscular atrophy, SMA, SMN2, high throughput screening, MLSMR, MLPCN, NIH Roadmap, qHTS and NCGC
On to `NC(=O)C1CCN(c2nc(-c3ccc4ccccc4c3)cs2)CC1`, for which the Potency result is “inactive”.

As for `NC(=O)C1CCN(c2nc(-c3cc4ccccc4o3)cs2)CC1`, the Potency entry was “inactive”.

As for `CN(C)C(=O)c1cccc(-c2csc(N3CCC(C(N)=O)CC3)n2)c1`, the Potency entry is “inactive”. As for `CC(=O)c1cccc(-c2csc(N3CCC(C(N)=O)CC3)n2)c1`, the Potency result was “inactive”.

On to `NC(=O)C1CCN(c2nc(-c3ccc4occc(=O)c4c3)cs2)CC1`, for which the Potency result was “inactive”. With `NC(=O)C1CCN(c2nc(-c3ccccc3-c3ccccc3)cs2)CC1` the entry was “inactive”; with `NC(=O)C1CCN(c2nc(-c3cccnc3)cs2)CC1`, “inactive”; with `NC(=O)C1CCN(c2nc(-c3ccccc3C(F)(F)F)cs2)CC1`, “inactive”. For `CS(=O)(=O)c1cccc(-c2csc(N3CCC(C(N)=O)CC3)n2)c1` the value was “inactive”; for `NC(=O)C1CCN(c2nc(-c3cccc(N)c3)cs2)CC1`, “inactive”. For `Cc1noc(C)c1-c1csc(N2CCC(C(N)=O)CC2)n1` the value was “inactive”; for `Brc1ccc(-c2csc(N3CCCCC3)n2)cc1`, “inactive”. Take `CC(=O)c1ccc(-c2csc(N3CCC(C(N)=O)CC3)n2)cc1`: the Potency result is “inactive”. Regarding `NC(=O)C1CCN(c2nc(-c3ccccc3N)cs2)CC1`, the Potency entry is “inactive”. For `Cn1ccc2cc(-c3csc(N4CCC(C(N)=O)CC4)n3)ccc21` the value was “inactive”; for `COc1ccc(-c2csc(N3CCC(C(N)=O)CC3)n2)cc1`, “inactive”; for `NC(=O)C1CCN(c2nc(-c3cccs3)cs2)CC1`, “inactive”. With `CN(C)c1ccccc1-c1csc(N2CCC(C(N)=O)CC2)n1` the entry was “inactive”. Regarding `NC(=O)C1CCN(c2nc(-c3ccccc3Br)cs2)CC1`, the Potency entry was “inactive”. For `NC(=O)C1CCN(c2nc(-c3ccccc3F)cs2)CC1` the value was “inactive”.

For the compound `NC(=O)C1CCN(c2nc(-c3ccc4c(c3)OCCO4)cs2)CC1`, the Potency was 19.4 µM (active). As for `NC(=O)C1CCN(c2nc(-c3cccc(Cl)c3)cs2)CC1`, the Potency result is “inactive”. With `CS(=O)(=O)c1ccccc1-c1csc(N2CCC(C(N)=O)CC2)n1` the entry was “inactive”.
